The structures appear in SMILES notation. This is part of a sample that, as a whole, favours compounds with a hit. Of some 83,000 tested, about 20% had one in any assay.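 Percent growth is the endpoint: 0 to 100 indicates growth inhibition (40 means 60% inhibition), 0 means no net growth, and negative values indicate cell death.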 Values without a mark were called inactive. Active and inactive are the calls of the source. How the source made its calls: active means growth percent below 10; inactive means the rest.

In PubChem BioAssay (NCI) one finds growth data, which are given here for seven compounds.

Test systems include NCI-H23 lung; NCI-H226 lung; NCI-H322M lung; HOP-62 NSCLC; NCI-H460 lung; HOP-92 NSCLC; NCI-H522 lung; A549/ATCC NSCLC; 786-0 renal; COLO 205 colon; DU-145 prostate; K-562 leukemia; MALME-3M melanoma; MDA-MB-231 breast; RXF 393 renal; SF-268 CNS; SF-295 CNS; SF-539 CNS; UACC-257 melanoma; M14 melanoma.
Test in all cases: NCI-60 one-dose screen, 48 h (100 = growth as untreated, 0 = no growth, -100 = all killed)
Settings in all cases: 10 µM unless noted

Regarding `Cc1c(C)c2c(c(C)c1OC(=O)CCC(=O)[O-])CCC(C)(CCCCCCCCCCC[P+](c1ccccc1)(c1ccccc1)c1ccccc1)O2` (stereo not given), the growth in the test with NCI-H23 lung was -16.5% (active); in the test with NCI-H226 lung, -6.94% (active); in the test on NCI-H322M lung, 0.982% (active); with HOP-62 NSCLC it was -67.7% (active); in the test with NCI-H460 lung, -69% (active); in the test with HOP-92 NSCLC, -82.7% (active). For the same compound, the growth was -25.9% (active) in the test on NCI-H522 lung; -2.64% (active) in the test with A549/ATCC NSCLC; -49.7% (active) in the test with 786-0 renal; -52.9% (active) with COLO 205 colon; -54.1% (active) in the test on DU-145 prostate; 6.14% (active) in the test with K-562 leukemia. Further, the growth with MALME-3M melanoma is -83.6% (active); in the test with MDA-MB-231 breast, -34.2% (active); in the test with RXF 393 renal, -78.3% (active); in the test on SF-268 CNS, -61.3% (active); in the test with SF-295 CNS it was -87.4% (active); in the test with SF-539 CNS, -69.1% (active). The growth in the test with UACC-257 melanoma was -54.2% (active); with M14 melanoma it was -60.3% (active).

On to `COCCNC(=O)Cc1cc(-c2ccc(Cl)cc2)n(-c2ccccc2)c1C`, for which the growth with NCI-H23 lung was 73.6%; in the test with NCI-H226 lung, 89.8%; with NCI-H322M lung it was 95.4%; with HOP-62 NSCLC, 2.89% (active); in the test with NCI-H460 lung, 94%; in the test on HOP-92 NSCLC it was 78.8%. In addition, the growth in the test on NCI-H522 lung was 58.8%; in the test with A549/ATCC NSCLC, 82.1%; in the test with 786-0 renal it was 88.7%; in the test on COLO 205 colon, 96.3%; in the test with DU-145 prostate, 101%; in the test with K-562 leukemia, 64.7%. Further, the growth with MALME-3M melanoma is 93.7%; with MDA-MB-231 breast, 89.9%; in the test on RXF 393 renal, 84.8%; in the test on SF-268 CNS, 88.5%; with SF-295 CNS it was 85.6%; with SF-539 CNS, 92.8%. Also, the figures for the growth in the test with UACC-257 melanoma and in the test with M14 melanoma were 95.6% and 88.1%, respectively.

In the case of `NCCNc1ccc([N+](=O)[O-])cc1`, the growth was 112% in the test with NCI-H23 lung; 99.5% in the test with NCI-H226 lung; 112% with NCI-H322M lung; 104% in the test on HOP-62 NSCLC; 111% in the test with NCI-H460 lung; 98.9% with HOP-92 NSCLC. For the same compound, the growth is 94.9% in the test on NCI-H522 lung; 108% in the test on A549/ATCC NSCLC; 99.5% in the test on 786-0 renal; 120% in the test on COLO 205 colon; 126% in the test on DU-145 prostate; 92.4% in the test with K-562 leukemia. Moreover, the growth is 115% with MALME-3M melanoma; 122% in the test with MDA-MB-231 breast; 123% in the test on RXF 393 renal; 110% with SF-268 CNS; 128% with SF-295 CNS; 107% in the test on SF-539 CNS. For the same compound, the growth in the test with UACC-257 melanoma is 115%; in the test with M14 melanoma, 106%.

Regarding `Nc1nc(N)c2c(n1)NC(c1ccc3c(c1)OCO3)CC(c1cccc(Nc3ccncc3)c1)=N2` (stereo not given), the growth is 90% in the test with NCI-H23 lung; 84.6% in the test on NCI-H226 lung; 96.9% in the test with NCI-H322M lung; 90.4% with HOP-62 NSCLC; 96.5% in the test on NCI-H460 lung; 70.7% with HOP-92 NSCLC. The growth is 77.3% in the test on NCI-H522 lung; 79.6% in the test on A549/ATCC NSCLC; 96.9% in the test on 786-0 renal; 86.3% with COLO 205 colon; 106% in the test with DU-145 prostate; 44.3% with K-562 leukemia. Also, the growth in the test with MALME-3M melanoma is 100%; in the test on MDA-MB-231 breast it was 94.2%; with RXF 393 renal it was 82.2%; in the test on SF-268 CNS, 68.1%; in the test with SF-295 CNS it was 96.5%; in the test on SF-539 CNS it was 101%. In addition, the growth is 67.3% in the test with UACC-257 melanoma and 83.5% with M14 melanoma.

`NS(=O)(=O)Oc1cccc(-c2nc3sccn3c2-c2ccccc2)c1`: the growth is 76.2% with NCI-H23 lung; 85.4% in the test on NCI-H226 lung; 89.7% in the test with NCI-H322M lung; 50.2% with HOP-62 NSCLC; 38.9% with NCI-H460 lung; 45.8% in the test on HOP-92 NSCLC. For the same compound, the growth in the test on NCI-H522 lung was 61.5%; in the test on A549/ATCC NSCLC it was 52.6%; with 786-0 renal, 65.5%; in the test with COLO 205 colon, 69.7%; in the test on DU-145 prostate it was 89.9%; in the test on K-562 leukemia, 16.7%. Also, the growth with MALME-3M melanoma is 41.3%; in the test with MDA-MB-231 breast, 60.3%; with RXF 393 renal, 50%; with SF-268 CNS it was 70.1%; in the test on SF-295 CNS, 28.8%; in the test on SF-539 CNS, 31.9%. In addition, the values for the growth in the test with UACC-257 melanoma and with M14 melanoma were 74.4% and 20.4%, respectively.

Regarding `CCN(CC)c1ccc(/C=N/NC(=O)c2ccccc2Nc2ccnc(C(F)(F)F)c2)c(O)c1`, the growth in the test on NCI-H23 lung is 40.4%; with NCI-H226 lung it was 8.93% (active); in the test on NCI-H322M lung, 39.7%; with HOP-62 NSCLC it was 28%; with NCI-H460 lung, 4.43% (active); with HOP-92 NSCLC it was 19.9%. Besides, the growth in the test with NCI-H522 lung was 42.9%; in the test with A549/ATCC NSCLC, 35.8%; with 786-0 renal it was 16.6%; with COLO 205 colon, 25.7%; with DU-145 prostate, 20.7%; in the test on K-562 leukemia it was 62.9%. For the same compound, the growth in the test with MALME-3M melanoma was 45.3%; in the test with MDA-MB-231 breast it was 56.8%; in the test with RXF 393 renal, 51.4%; in the test on SF-268 CNS, 14.5%; in the test with SF-295 CNS, 24.1%; in the test on SF-539 CNS it was -11.1% (active). For the same compound, the growth with UACC-257 melanoma was 19.2%; in the test on M14 melanoma, -17.4% (active).

Turning to `CC(=O)[C@H]1CC[C@]2(C)[C@@H]1CC[C@@H]1[C@@]3(C)C/C(=C/c4cccnc4)C(=O)C(C)(C)[C@@H]3CC[C@]12C`, the growth was 78.2% in the test with NCI-H23 lung; 81.1% in the test on NCI-H226 lung; 91.6% in the test on NCI-H322M lung; 115% with HOP-62 NSCLC; 67.3% in the test on NCI-H460 lung; 48.8% with HOP-92 NSCLC. Besides, the growth was 68% in the test on NCI-H522 lung; 65.9% in the test with A549/ATCC NSCLC; 121% with 786-0 renal; 64.2% in the test with COLO 205 colon; 85.3% in the test on DU-145 prostate; 30.3% in the test on K-562 leukemia. The growth was 82.6% in the test on MALME-3M melanoma; 83.9% in the test on MDA-MB-231 breast; 97.7% in the test on RXF 393 renal; 79.7% with SF-268 CNS; 89.8% in the test with SF-295 CNS; 97.6% with SF-539 CNS. For the same compound, the growth in the test on UACC-257 melanoma is 63.4%; in the test with M14 melanoma, 71.8%.
